Data: PubChem BioAssay
The source made the active and inactive calls.

Molecular target: Homeobox protein Hox-A13 (Mus musculus) (UniProt Q62424)
Assay: disruptors of Hoxa13 oligonucleotide interaction – biochemical, fluorescence polarization, labeled oligonucleotide, primary screen (AID 1185)
Conditions: Hoxa13:DNA binding, 15 min, higher = more signal, called active from +8 up or from −8 down

Chain of Homeobox protein Hox-A13 (Mus musculus) (Q62424 whole entry, looked up): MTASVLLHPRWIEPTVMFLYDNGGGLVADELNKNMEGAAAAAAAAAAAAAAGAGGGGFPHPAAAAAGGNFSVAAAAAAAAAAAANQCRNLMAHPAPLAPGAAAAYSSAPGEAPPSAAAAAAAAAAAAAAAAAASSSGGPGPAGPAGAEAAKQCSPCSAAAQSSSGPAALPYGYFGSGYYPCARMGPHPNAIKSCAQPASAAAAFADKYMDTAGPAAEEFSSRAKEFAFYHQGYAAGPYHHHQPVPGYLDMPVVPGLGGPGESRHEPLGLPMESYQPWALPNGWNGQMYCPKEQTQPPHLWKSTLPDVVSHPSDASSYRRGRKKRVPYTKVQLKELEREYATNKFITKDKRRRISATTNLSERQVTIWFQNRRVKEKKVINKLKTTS

z-score, active:
O=C1O[C@H](c2ccccc2)[C@H](c2ccccc2)N2[C@H]1[C@@H](C(=O)N1CCCCCCC1)[C@]1(C(=O)Nc3ccc(C#CC4=CCCCC4)cc31)[C@H]2c1ccc(OCCO)cc1 -15.4

z-score, inactive:
C=CCN1C(=O)[C@@]2(Cc3ccccc31)N=C(c1ccc(OCCCO)cc1)O[C@H]2c1ccccc1 -4.35
CC(C)C(O)C1C=CC2C(=O)N(c3ccccc3)C(=O)C2N1Nc1ccc([N+](=O)[O-])cc1 (stereo unspecified) -3.78
COC(=O)[C@H](Cc1ccccc1)N[C@@H](/C=C/C1CC1)[C@H](O)Cc1ccccc1 -5.71
CCOC(=O)C[C@H]1[C@H](OC(=O)c2ccc(C(=O)c3ccccc3)cc2)[C@@H](NC(=O)c2ccccc2)c2cc(OCCCO)ccc2N1C(=O)Cc1ccc(OC)cc1 -1.99
COc1ccc([Si](C)(C)[C@H]2[C@H](CCO)O[C@@]3(C(=O)N(Cc4ccc(N(C=O)c5ccccc5)cc4)c4ccccc43)[C@@H]2C)cc1 -0.824
CC(C)c1ccc(NN2C(C(O)c3ccc(B(O)O)cc3)C=CC3C(=O)N(c4ccccc4)C(=O)C32)cc1 (stereo unspecified) -4.18
COc1ccc(CCNC(=O)[C@@]2(Sc3ccc(C)cc3)CC(=O)N(C3Cc4ccccc4C3)[C@@H]2c2ccc(CO)cc2I)cc1 -2.4
COCCOC(=O)N1C(=O)[C@@]2(c3ccccc31)[C@H](c1ccc(O)cc1)N1[C@H](c3ccccc3)[C@H](c3ccccc3)OC(=O)[C@H]1[C@@H]2C(=O)Nc1nc2ccccc2s1 -0.526
C=C(C(=O)CC[C@@H](OC(=O)c1cccnc1)c1ccccc1OCCO)C(C)C -3.56
NCCCCCNC(=O)[C@@H]1C[C@@H]2C(=O)N[C@@H](Cc3ccccc3)C(=O)N2[C@@H]1c1ccc(O)cc1 -1.87
CCCCCCc1nc(-c2ccc(OC)nc2)cc2c1[Si](C(C)C)(C(C)C)O[C@H]2c1ccccc1 -2.62
C[N+](C)(C)CCCCNC(=O)[C@@H]1C[C@@H]2C(=O)N[C@@H](Cc3ccccc3)C(=O)N2[C@@H]1c1cccc(OCCO)c1 -2.57
COc1cc2c(cc1O)C(c1cccs1)N(C)CC2 (stereo unspecified) -3.91
C[C@@]1([C@@H](NC(=O)c2ccc(-c3ccccc3)cc2)c2ccc(Cl)cc2)C[C@H]1C1CCCCC1 -2.06
Cc1ccc(S[C@]2(C(=O)O)CC(=O)N(C(C)C)[C@@H]2c2ccc(CO)cc2I)cc1 -3.85
CN1C(=O)C2C=CC(C(O)C3CC=CCC3)N(N(c3ccccc3)c3ccccc3)C2C1=O (stereo unspecified) -1.18
O=C1NC(=O)C2C1C=CC(C(O)c1cccs1)N2Nc1ccc(Cl)cc1Cl (stereo unspecified) -4.05
C=CCC(OC(C)=O)[C@@H]1[C@@H](N(Cc2ccc(-c3ccccc3)cc2)C(=O)Cc2ccc(OC)cc2)c2cc(OCCCO)ccc2N1C(=O)Cc1ccc2ccccc2c1 (stereo partly specified) -1.62
CC(C)C[C@@H]1NC(=O)[C@@H]2C[C@H](C(=O)NCc3ccc(F)cc3)[C@H](c3cccc(OCCO)c3)N2C1=O -3.95
C=CCC(OC(C)=O)[C@@H]1[C@@H](N(Cc2ccc(-c3ccccc3)cc2)C(=O)c2cccc3ccccc23)c2cc(OCCCO)ccc2N1C(=O)c1ccc(-c2ccccc2)cc1 (stereo partly specified) -1.22
CCCC[C@H]1OB(O)C[C@H]2C1=C(COC)Cn1c(=O)n(-c3ccccc3)c(=O)n12 -2.41
O=C1NC(=O)C2C1C=CC(C(O)c1cc(C(F)(F)F)cc(C(F)(F)F)c1)N2Nc1ccccn1 (stereo unspecified) -3.28
CC1CC/C=C\[C@H]2OC34C=CCN(Cc5ccccc5)C(=O)[C@H]3N(CCCO)C(=O)[C@@H]4C2C(=O)O1 (stereo partly specified) -4.95
C=C(CC1([C@@H](NP(=O)(c2ccccc2)c2ccccc2)[C@H]2C[C@@H]2CCCC)CC1)c1ccccc1 -2.33
CC(C)N1C(=O)c2ccccc2[C@](C)(C(=O)NCCN2CCOCC2)[C@@H]1c1ccc(CO)cc1 -3.78
[N-]=[N+]=NCc1ccccc1[C@@H]1OC(c2ccc(OCCCO)cc2)=N[C@]1(Cc1ccccc1)C(=O)NCC(O)CO (stereo partly specified) -2.01
Cc1ccc(S[C@]2(C(=O)NCCCN(C)C)CC(=O)N(Cc3ccccc3C(F)(F)F)[C@@H]2c2ccc(CO)cc2)cc1 -1.25
[N-]=[N+]=Nc1ccccc1[C@@H]1OC(c2ccc(OCCCO)cc2)=N[C@]1(Cc1ccccc1)C(=O)N1CCOCC1 -4.82
Cc1nc2cc(Br)ccc2c(=O)o1 0.0804
CC1CC/C=C\[C@H]2OC34C=CCN(C(C)(C)C)C(=O)[C@H]3N(C(C)CO)C(=O)[C@@H]4C2C(=O)O1 (stereo partly specified) -5.51
C=CCOC(=O)[C@@H]1[C@H]2C(=O)O[C@H](c3ccccc3)[C@H](c3ccccc3)N2[C@H](c2ccc(OCCOC(=O)[C@H]3C[C@H]4C(=O)N5CCC[C@H]5C(=O)N4[C@H]3c3ccc(O)cc3)cc2)[C@@]12C(=O)Nc1ccc(I)cc12 1.53
C=C(/C(=C/C[C@H](OC(C)=O)c1ccccc1OCCO)c1cnc2ccccc2c1)C(C)C -5.41
CCCCN1CC=CC23O[C@@H]4C=CCCOC(=O)C4[C@H]2C(=O)N(CCCCCCO)[C@@H]3C1=O (stereo partly specified) -4.29
COc1ccc(C#Cc2ccc3c(c2)[C@]2(C(=O)N3)[C@H](C(=O)NC[C@H](O)c3ccccc3)[C@H]3C(=O)O[C@H](c4ccccc4)[C@H](c4ccccc4)N3[C@@H]2c2ccc(O)cc2)cc1 -0.752
O=C(c1ccccc1)N1C(=O)[C@]2(COC(c3ccc(OCCCO)cc3)=N2)Cc2ccccc21 -5.86
